This is a sample that favours compounds with a hit; in the whole collection about 1.5% have one here.
Tb PFK inh-1: T. brucei PFK enzyme inhibition; T. brucei PFK, ADP-Glo luminescence; Potency, µM (titrated, usually from 57.5 µM), usual class: inhibitors; O15648; hit rate 0.17% among 330,000; also: nearly all actives have a fitted effect of over 60% in size
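ADP-Glo luminescence quantified ADP after 45 min at room temperature, with 1.25 nM T. brucei PFK, 0.1 mM ATP and 0.5 mM fructose-6-phosphate in pH 8.0 TEA buffer. qHTS titrations up to 57 µM; curves classified by quality.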
WRN helicase inh: inhibitors of human WRN helicase. Q14191. WRN helicase unwinding, fluorescent forked duplex, kinetic. Potency, µM (titrated, usually from 114 µM), actives largely listed as inhibitors. hit rate 0.46% among 360,000. AID 651768; also: nearly all actives have a fitted effect of over 55% in size
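Fluorescence dequenching readout, ex 525 nm/em 598 nm, kinetic mode: forked duplex DNA (100 nM final) with adjacent fluorophore and quencher unwound by WRN (20 nM final) with 2 mM ATP. Compound preincubation 15 min, room temperature.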
Tb PGK inh: blocks T. brucei phosphoglycerate kinase. P07378. PGK/GAPDH coupled, Kinase-Glo luminescence, 60 min. Potency, µM (doses to about 57.5 µM), usual class: inhibitors. hit rate 0.043% among 380,000; also: nearly all actives have a fitted effect of over 60% in size
Target sequence (P07378 whole entry, looked up): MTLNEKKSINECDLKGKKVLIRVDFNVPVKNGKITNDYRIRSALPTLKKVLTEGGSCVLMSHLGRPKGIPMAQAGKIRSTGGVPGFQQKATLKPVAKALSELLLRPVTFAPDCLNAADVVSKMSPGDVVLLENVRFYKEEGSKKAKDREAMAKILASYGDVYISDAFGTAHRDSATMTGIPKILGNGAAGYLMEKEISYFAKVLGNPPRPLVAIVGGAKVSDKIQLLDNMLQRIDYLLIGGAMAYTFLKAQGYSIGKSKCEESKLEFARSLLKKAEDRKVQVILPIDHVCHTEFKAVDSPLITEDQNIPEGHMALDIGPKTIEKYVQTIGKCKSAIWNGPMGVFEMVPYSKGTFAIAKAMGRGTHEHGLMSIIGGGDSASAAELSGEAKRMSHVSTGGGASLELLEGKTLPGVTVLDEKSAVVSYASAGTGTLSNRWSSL
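Recombinant glycosomal PGK reaction used 1,3-bisphosphoglycerate generated in-well by GAPDH (100nM final) in 100mM TEA pH 7.6, 5mM MgCl2, 0.01% Tween-20. After 60 minutes at room temperature, ATP was read by Kinase-Glo Plus luminescence end-point.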
TDP1 inh: inhibitors of human tyrosyl-DNA phosphodiesterase TDP1. Q9NUW8. recombinant TDP1, AlphaScreen DNA substrate cleavage. Potency, µM (titrated, usually from 130 µM), actives largely listed as inhibitors. hit rate 0.28% among 350,000. AID 485290; also: nearly all actives have a fitted effect of over 40% in size
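Steps: enzyme plus compound, 15 min RT; add biotin/phosphotyrosine-FITC oligonucleotide (15 nM final), react 5 min; add donor/acceptor beads (10 ug/ml final), 10 min; read AlphaScreen. Tdp1 at 1 nM final.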
PI5P4Ka inh: PI5P4K alpha (human) kinase inhibition; PI5P4Kalpha enzyme, ADP-Glo luminescence, 60 min; active compounds read low; hit rate 1.2% among 330,000; P48426; max response, %; AID 652105; active = max response of -50% or lower; inconclusive = between -30% and -50%; inactive = -30% or higher; also: value at the top dose of about 77 µM
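Controls without substrate or without enzyme flank wells where PI5P4Kalpha converts substrate using 5 microM ATP (final). Incubation lasts 60 minutes at room temperature; ADP formed is read by ADP-Glo luminescence.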
FEN1 inh: blocks human flap endonuclease 1; Potency, µM (top dose mostly 114 µM), hits mostly inhibitors; AID 588795; P39748; Recombinant FEN1 flap cleavage, fluorescence, 15 min; hit rate 0.35% among 390,000; also: nearly all actives have a fitted effect of over 65% in size
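Concentration–response screening of FEN1 (10 nM): 15 min compound preincubation at room temperature, reaction started with 50 nM substrate and read at 0 and 15 min. Corrected, normalized data were fitted by a four-parameter Hill equation.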
Tb PFK KinaseGlo: Tb phosphofructokinase inhibition, orthogonal luminescence. Tb PFK enzyme, ATP depletion, Kinase-Glo Plus luminescence. shares compounds with Tb PFK inh-1. AID 504636. hit rate 47% among 1,100. Potency, µM (top dose mostly 57.5 µM); calls by dose curve; also: nearly all actives have a fitted effect of over 60% in size
Tb PFK inh-2: validation of T. brucei phosphofructokinase inhibitors. shares compounds with Tb PFK inh-1. purified T. brucei PFK, ADP-Glo luminescence, 45 min. Potency, µM (series often up to 57.5 µM), most hits filed as inhibitors. hit rate 41% among 1,100; also: nearly all actives have a fitted effect of over 60% in size
Each line names hits and unclear results; the compound was inactive in the other large screens (follow-up assays come after a bar, where shown). Unless noted, calls follow the shape of the dose curve; as a rule, active = well fitted curve in the direction sought with a large enough effect; inconclusive = small, poorly fitted or top-dose-only effect, or another doubt; inactive = no such curve, though single readings can be large; an effect the other way counts as inactive or inconclusive.

CN1OC[C@@H]2COc3ccc4ccccc4c3[C@@H]21	none
CCOc1ccc(C(c2c(C)[nH][nH]c2=O)c2c(C)[nH][nH]c2=O)cc1OC	Tb PFK inh-1 inconclusive | Tb PFK KinaseGlo inconclusive | Tb PFK inh-2 inactive
CC1O[C@@H](OC2CC[C@@]3(C=O)C4CC[C@]5(C)C(C6=CC(=O)OC6)CC[C@@]5(O)C4CC[C@]3(O)C2)C(O)C(O)C1O (some centres undefined)	none (no result: Tb PFK inh-1, WRN helicase inh, Tb PGK inh, PI5P4Ka inh, FEN1 inh)
COc1ccc(NC(=O)CN(C)C(=O)c2cc3c(s2)CCC3)cc1	Tb PFK inh-1 inconclusive, WRN helicase inh 40µM, Tb PGK inh inconclusive, TDP1 inh 1.3µM, PI5P4Ka inh -69, FEN1 inh 25µM | Tb PFK KinaseGlo inconclusive | Tb PFK inh-2 inconclusive
COc1cc(C(c2c(O)c3ccccc3oc2=O)c2c(C)n(C)n(-c3ccccc3)c2=O)ccc1OCC(=O)O (centres undefined)	none (no result: Tb PFK inh-1, WRN helicase inh, PI5P4Ka inh)
CCCCOC(=O)C1=C(N)OC2=C(C(=O)CC(C)(C)C2)[C@]12C(=O)N(C)c1ccccc12	none
CC(=O)N[C@@H]1c2c(ccc3ccccc23)OC[C@@H]1COC(C)=O	Tb PFK inh-1 inconclusive | Tb PFK KinaseGlo inactive | Tb PFK inh-2 inconclusive
O=C(CCN1CCOCC1)Nc1ccc(Br)cc1C(=O)c1ccccc1	none (no result: TDP1 inh)
CCCN1CCC[C@@H]2Cc3cn[nH]c3C[C@H]21	none (no result: Tb PFK inh-1, WRN helicase inh, Tb PGK inh, PI5P4Ka inh, FEN1 inh)
C[C@H](NC(=O)C1CCN(S(=O)(=O)c2ccccc2)CC1)C(=O)NCc1ccc(Cl)c(Cl)c1	Tb PFK inh-1 27µM | Tb PFK KinaseGlo 21µM | Tb PFK inh-2 inconclusive
CC1(C)CC(=O)C2=C(C1)OC1=C(C(=O)CC(C)(C)C1)C2c1ccc(O)cc1O	Tb PFK inh-1 inconclusive, WRN helicase inh inconclusive (no result: PI5P4Ka inh) | Tb PFK KinaseGlo 1.7µM | Tb PFK inh-2 1.3µM
COC(=O)[C@H]1[C@H](c2ccccc2)C(=O)[C@@]2(O)c3ccccc3O[C@@]12c1ccccc1	none (no result: Tb PFK inh-1, WRN helicase inh, Tb PGK inh, PI5P4Ka inh, FEN1 inh)
C/C(=N\NC(=O)c1cc(O)cc(O)c1)c1ccc(NC(=O)Cc2ccccc2)cc1	Tb PFK inh-1 inconclusive, WRN helicase inh 20µM, Tb PGK inh 7.9µM, TDP1 inh 1.8µM, PI5P4Ka inh -90, FEN1 inh 50µM | Tb PFK KinaseGlo inconclusive | Tb PFK inh-2 inconclusive
CCN1C[C@@]2(COC(=O)c3ccccc3N3C(=O)CC(C)C3=O)CC[C@H](OC)[C@]34C5C[C@@H]6[C@@H](OC)C[C@@](O)(C5[C@H]6OC)[C@@](O)(C13)[C@@H](OC)C24 (some centres undefined)	none (no result: Tb PFK inh-1, WRN helicase inh, Tb PGK inh, PI5P4Ka inh, FEN1 inh)
O=C(Cc1ccc(Br)cc1)N/N=C/c1ccc(-c2cccc(C(=O)O)c2)o1	Tb PFK inh-1 11µM, PI5P4Ka inh inconclusive | Tb PFK KinaseGlo 11µM | Tb PFK inh-2 12µM
CCOC(=O)C/C(C)=N/NC(=O)CNc1cccc(Cl)c1C	Tb PFK inh-1 24µM | Tb PFK KinaseGlo inactive | Tb PFK inh-2 inactive
Cc1nc([N+](=O)[O-])c(Br)n1Cc1ccc(Cl)c(Cl)c1	Tb PFK inh-1 21µM | Tb PFK KinaseGlo inconclusive | Tb PFK inh-2 inconclusive
O=[N+]([O-])c1cccc(CN2CCN(Cc3ccc(Cl)cc3)CC2)c1	none
CC(C)n1cnc2c(C(=O)N[C@H]3CN4CCC3CC4)cc(Cl)cc21	none (no result: Tb PFK inh-1, WRN helicase inh, Tb PGK inh, PI5P4Ka inh, FEN1 inh)
CCOP(=S)(OCC)Oc1ncn(-c2ccccc2)n1	none (no result: Tb PFK inh-1, WRN helicase inh, Tb PGK inh, PI5P4Ka inh, FEN1 inh)
Fc1cccc(-c2csc(-c3ccno3)n2)c1	Tb PFK inh-1 inconclusive | Tb PFK KinaseGlo inconclusive | Tb PFK inh-2 inconclusive
CC(=O)Nc1cc(C(=O)CSc2nnc(C3CC3)n2C2CC2)ccc1O	Tb PFK inh-1 inconclusive, WRN helicase inh inconclusive, PI5P4Ka inh -72 | Tb PFK KinaseGlo inconclusive | Tb PFK inh-2 inconclusive
c1cc2c(cc1C1OC[C@@H]3C(c4ccc5c(c4)OCO5)OCC13)OCO2 (some centres undefined)	none (no result: Tb PFK inh-1, WRN helicase inh, Tb PGK inh, PI5P4Ka inh, FEN1 inh)
CCCCC(=O)Cl	none (no result: Tb PFK inh-1, WRN helicase inh, Tb PGK inh, PI5P4Ka inh, FEN1 inh)

Compound activity deposited in PubChem by National Center for Advancing Translational Sciences (NCATS).
